# Data from PubChem BioAssay (NCATS).
# Values joined by “and” are separate entries in the source; they are usually repeats but may differ in a detail not shown here. Equal values may be shown once. Results filed as inconclusive are left out. A call without a number means that no potency is given here. Active and inactive are the calls of the source. Unless noted, calls come from the whole dose curve; as a rule, active = well fitted curve in the direction sought with a large enough effect; inconclusive = small, poorly fitted or top-dose-only effect, or another doubt; inactive = no such curve, though single readings can be large; an effect the other way counts as inactive or inconclusive.
# Tests used:
# [1] = biological target: Calcium and integrin-binding protein 1 (Homo sapiens) (UniProt Q99828); test: Primary qHTS for Identification of Calcium Integrin Binding Protein 1 (CIB1) Competitor (AID 1508620); note: potency is the fitted concentration of half-maximal effect;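 for activity change, negative = inhibition: GST tagged CIB1 binding a fluorescein labelled alphaIIb integrin peptide tracer; top concentration of the series differs between compounds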
# Calcium and integrin-binding protein 1 (Homo sapiens), sequence (Q99828 whole entry, looked up): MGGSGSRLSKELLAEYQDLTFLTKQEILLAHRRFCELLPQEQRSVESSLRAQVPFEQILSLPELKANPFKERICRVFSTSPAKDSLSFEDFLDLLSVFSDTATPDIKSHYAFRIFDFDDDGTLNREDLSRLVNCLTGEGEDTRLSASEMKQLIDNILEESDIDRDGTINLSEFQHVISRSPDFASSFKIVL
# Summary of the method: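 CIB1-GST (1 uM final) and compound incubated 15 min at room temperature before adding FITC-alphaIIb peptide tracer (100 nM final). Competition for binding read by fluorescence polarization (ex 480, em 540) after another 15 min at room temperature.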
# [2] = biological target: Cytochrome P450 2C9 (Homo sapiens) (UniProt P11712); test: Cytochrome P450 family 2 subfamily C member 9 (CYP2C9) small molecule antagonists: luciferase biochemical (cell-free) qHTS assay (AID 1645842; active = well fitted curve in the direction sought with a large enough effect in the repeat runs; an effect the other way counts as inactive or inconclusive; note: nearly all actives have a fitted effect of over 55% in size; note: potency is the fitted concentration of half-maximal effect)
# Cytochrome P450 2C9 (Homo sapiens), sequence (P11712 whole entry, looked up): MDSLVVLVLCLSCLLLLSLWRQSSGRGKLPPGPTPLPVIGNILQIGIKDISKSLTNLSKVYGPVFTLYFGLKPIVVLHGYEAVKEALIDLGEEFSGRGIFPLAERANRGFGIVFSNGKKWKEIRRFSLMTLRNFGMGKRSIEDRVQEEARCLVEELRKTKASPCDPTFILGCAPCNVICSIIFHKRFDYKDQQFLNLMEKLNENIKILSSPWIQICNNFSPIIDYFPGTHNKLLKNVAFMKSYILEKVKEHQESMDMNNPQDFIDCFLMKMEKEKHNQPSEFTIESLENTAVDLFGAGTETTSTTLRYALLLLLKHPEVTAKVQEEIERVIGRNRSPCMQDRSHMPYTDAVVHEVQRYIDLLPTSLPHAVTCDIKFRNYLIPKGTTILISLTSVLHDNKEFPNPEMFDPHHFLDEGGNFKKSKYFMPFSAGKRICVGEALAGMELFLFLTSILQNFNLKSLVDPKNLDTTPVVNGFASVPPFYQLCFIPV
# Summary of the method: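 Luminescence, after 20 min with luciferin detection reagent, reflected CYP2C9 turnover during a 1 h NADPH-driven reaction at 37C. Enzyme-substrate mix contained 0.4% bovine serum albumin and was preincubated with compound 10 min at room temperature.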
# [3] = Cytotoxicity counterscreen for inhibitors of SARS-CoV-2 cell entry (AID 1645845; calls by dose curve; note: nearly all actives have a fitted effect of over 50% in size; note: potency is the fitted concentration of half-maximal effect)
# Summary of the method: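 48 h compound treatment (after 1 h preincubation), HEK293-ACE2 cells, 37 C/5% CO2; ATP luminescence endpoint; normalized to cell wells and media blanks.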
# [4] = A High-Content qHTS Against Drug Library for the Identification of Small Molecules that Inhibit DYT1 Early Onset Primary Dystonia-Associated Cell Pathology (AID 1645839; calls by dose curve)
# Summary of the method: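 In this high-content image screen, delE TorsinA mislocalization in inducible Flp-In 293 cells is scored as %pathology, with cell count serving as the counterscreen. Compound exposure lasts 48 h under tetracycline induction in reduced-serum medium.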
# [5] = biological target: Cytochrome P450 2D6 (Homo sapiens) (UniProt P10635); test: Cytochrome P450 family 2 subfamily D member 6 (CYP2D6) small molecule antagonists: luciferase biochemical (cell-free) qHTS assay (AID 1645840; active = well fitted curve in the direction sought with a large enough effect in the repeat runs; an effect the other way counts as inactive or inconclusive; note: nearly all actives have a fitted effect of over 55% in size; note: potency is the fitted concentration of half-maximal effect)
# Cytochrome P450 2D6 (Homo sapiens), sequence (P10635 whole entry, looked up): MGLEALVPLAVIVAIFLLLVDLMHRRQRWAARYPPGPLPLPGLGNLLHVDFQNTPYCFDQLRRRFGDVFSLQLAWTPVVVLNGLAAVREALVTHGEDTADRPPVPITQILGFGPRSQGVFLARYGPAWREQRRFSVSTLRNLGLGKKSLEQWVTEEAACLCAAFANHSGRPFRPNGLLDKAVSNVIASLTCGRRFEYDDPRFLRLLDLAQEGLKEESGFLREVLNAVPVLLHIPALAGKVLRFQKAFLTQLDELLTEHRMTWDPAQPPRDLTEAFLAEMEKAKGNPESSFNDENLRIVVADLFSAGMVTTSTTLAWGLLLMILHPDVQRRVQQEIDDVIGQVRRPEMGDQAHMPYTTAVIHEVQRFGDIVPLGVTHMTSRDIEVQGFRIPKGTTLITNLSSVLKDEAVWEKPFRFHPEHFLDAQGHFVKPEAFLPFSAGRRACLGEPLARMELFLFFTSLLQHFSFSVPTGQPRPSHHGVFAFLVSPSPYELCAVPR
# Summary of the method: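 P450-Glo luminescent screen: recombinant CYP2D6 enzyme–proluciferin substrate mix preincubated with compound 10 min at room temperature, then NADPH regeneration added for 1 h at room temperature. Detection reagent added for 20 min; luciferin light read as relative luminescence units.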
# [6] = biological target: Rap guanine nucleotide exchange factor 3 (Homo sapiens) (UniProt O95398); test: Confirmatory qHTS for antagonist of cAMP-regulated guanine nucleotide exchange factor 3 (EPAC1) (AID 1645880); note: nearly all actives have a fitted effect of over 55% in size
# Rap guanine nucleotide exchange factor 3 (Homo sapiens), sequence (O95398 whole entry, looked up): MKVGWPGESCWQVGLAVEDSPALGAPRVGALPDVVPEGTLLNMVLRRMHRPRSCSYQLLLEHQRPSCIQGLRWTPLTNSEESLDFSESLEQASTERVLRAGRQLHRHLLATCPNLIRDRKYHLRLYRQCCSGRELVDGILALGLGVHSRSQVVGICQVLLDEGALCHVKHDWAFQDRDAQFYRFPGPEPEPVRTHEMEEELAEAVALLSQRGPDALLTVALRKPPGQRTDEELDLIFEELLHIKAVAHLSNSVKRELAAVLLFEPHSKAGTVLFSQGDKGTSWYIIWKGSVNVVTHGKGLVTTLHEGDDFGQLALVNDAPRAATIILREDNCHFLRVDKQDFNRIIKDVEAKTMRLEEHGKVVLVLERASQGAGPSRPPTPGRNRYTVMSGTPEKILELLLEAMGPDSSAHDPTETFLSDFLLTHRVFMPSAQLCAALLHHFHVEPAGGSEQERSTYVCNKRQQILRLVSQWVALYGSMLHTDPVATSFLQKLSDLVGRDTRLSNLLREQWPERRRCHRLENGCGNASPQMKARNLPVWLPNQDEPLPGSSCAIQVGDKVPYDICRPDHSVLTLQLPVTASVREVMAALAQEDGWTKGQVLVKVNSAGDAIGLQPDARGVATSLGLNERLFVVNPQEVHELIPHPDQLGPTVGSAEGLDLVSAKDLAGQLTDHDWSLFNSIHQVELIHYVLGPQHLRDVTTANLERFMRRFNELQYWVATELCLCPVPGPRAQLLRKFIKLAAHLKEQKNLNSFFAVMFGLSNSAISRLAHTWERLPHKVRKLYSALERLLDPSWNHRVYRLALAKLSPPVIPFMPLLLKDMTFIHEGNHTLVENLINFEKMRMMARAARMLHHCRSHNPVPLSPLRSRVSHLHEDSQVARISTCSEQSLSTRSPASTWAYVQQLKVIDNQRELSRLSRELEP
# Summary of the method: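 Nucleotide exchange uses 100 nM EPAC1, 250 nM RAP1B-BODIPY-GDP and 50 uM GDP, with compounds in a concentration-titration series. After 5 min at room temperature, fluorescence (480 nm ex/540 nm em) is read every 5 min for 30 min. Data are normalized to control ATA and DMSO.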
# [7] = biological target: Rap guanine nucleotide exchange factor 3 (Homo sapiens) (UniProt O95398); test: Confirmatory qHTS for agonist of cAMP-regulated guanine nucleotide exchange factor 3 (EPAC1) (AID 1645881);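 note: EPAC1 catalysed release of BODIPY-GDP from Rap1B seen as fluorescence loss; nearly all actives have a fitted effect of over 75% in size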
# [8] = biological target: Rap guanine nucleotide exchange factor 4 (Homo sapiens) (UniProt Q8WZA2); test: Confirmatory qHTS for agonist of cAMP-regulated guanine nucleotide exchange factor 4 (EPAC2) (AID 1645884);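 note: nucleotide exchange releases bodipy-GDP from Rap1 and this lowers its fluorescence; nearly all actives have a fitted effect of over 65% in size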
# Rap guanine nucleotide exchange factor 4 (Homo sapiens), sequence (Q8WZA2 whole entry, looked up, the tested form may be a part): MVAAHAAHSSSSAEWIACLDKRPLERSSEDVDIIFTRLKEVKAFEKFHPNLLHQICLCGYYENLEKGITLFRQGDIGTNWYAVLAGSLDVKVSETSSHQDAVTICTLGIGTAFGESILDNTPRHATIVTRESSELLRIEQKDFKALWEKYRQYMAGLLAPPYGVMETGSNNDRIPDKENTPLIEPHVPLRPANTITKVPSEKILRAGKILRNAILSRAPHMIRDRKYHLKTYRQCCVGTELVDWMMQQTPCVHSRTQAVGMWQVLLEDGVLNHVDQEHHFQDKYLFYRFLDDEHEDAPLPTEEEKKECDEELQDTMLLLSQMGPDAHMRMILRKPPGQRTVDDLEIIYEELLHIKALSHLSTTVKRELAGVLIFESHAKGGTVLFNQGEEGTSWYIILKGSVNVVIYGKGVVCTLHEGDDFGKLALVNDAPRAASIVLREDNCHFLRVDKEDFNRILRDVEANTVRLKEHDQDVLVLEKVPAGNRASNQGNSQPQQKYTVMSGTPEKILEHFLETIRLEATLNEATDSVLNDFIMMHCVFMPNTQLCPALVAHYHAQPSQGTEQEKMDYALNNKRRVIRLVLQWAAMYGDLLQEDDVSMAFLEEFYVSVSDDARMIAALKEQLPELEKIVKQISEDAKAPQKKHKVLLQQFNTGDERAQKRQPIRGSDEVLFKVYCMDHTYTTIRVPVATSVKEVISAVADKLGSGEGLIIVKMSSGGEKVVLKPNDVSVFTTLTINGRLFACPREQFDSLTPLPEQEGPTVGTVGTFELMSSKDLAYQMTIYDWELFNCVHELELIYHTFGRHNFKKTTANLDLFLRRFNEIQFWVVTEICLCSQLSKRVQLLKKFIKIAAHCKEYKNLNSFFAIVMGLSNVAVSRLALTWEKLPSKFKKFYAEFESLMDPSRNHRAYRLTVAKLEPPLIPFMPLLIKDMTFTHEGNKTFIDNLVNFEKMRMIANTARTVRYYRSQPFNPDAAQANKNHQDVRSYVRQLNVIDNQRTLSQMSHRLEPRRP
# [9] = Primary qHTS for inhibitors of nuclear receptor binding SET domain protein 2 (NSD2) in an isogenic RCH-ACV NSD2 p.E1099K mutant (9B) (AID 1645876); note: nearly all actives have a fitted effect of over 70% in size; note: potency is the fitted concentration of half-maximal effect
# [10] = Primary qHTS for inhibitors of nuclear receptor binding SET domain protein 2 (NSD2) in an RCH-ACV wild type WT cells (2C) (AID 1645877); note: nearly all actives have a fitted effect of over 70% in size; note: potency is the fitted concentration of half-maximal effect
# [11] = Counterscreen qHTS for small molecule stabilizers of the endoplasmic reticulum resident proteome: GLuc-NoTag assay (AID 1508627); note: potency is the fitted concentration of half-maximal effect;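 for activity change, negative = inhibition: SH-SY5Y cells given compound then 100 nM thapsigargin to empty ER calcium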
# Summary of the method: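 Luminescence of Gaussia luciferase secreted into the medium (coelenterazine, 0.07x final, unlysed cells) was the read-out. Human SH-SY5Y neuroblastoma cells constitutively secreting untagged GLuc received compound for 19 h, then 100 nM thapsigargin for 4 h.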
# [12] = Confirmatory qHTS for small molecule stabilizers of the endoplasmic reticulum resident proteome: Secreted ER Calcium Modulated Protein (SERCaMP) assay (AID 1508628); note: nearly all actives have a fitted effect of over 40% in size; note: potency is the fitted concentration of half-maximal effect
# Summary of the method: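 SH-SY5Y cells stably expressing GLuc-SERCaMP, treated 16 h with compound (primary 1.53, 7.67, 38.3 uM; confirmation 11 concentrations, up to 76.6 uM), then 100 nM thapsigargin for 4 h. Secreted Gaussia luciferase in medium read by coelenterazine luminescence.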
# [13] = Cell Viability qHTS for small molecule stabilizers of the endoplasmic reticulum resident proteome (AID 1508629); conditions: cell viability counter-screen, 100 nM thapsigargin for final 4 h;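 note: human SH-SY5Y neuroblastoma cells carrying the GLuc-SERCaMP reporter; compound exposure about 46 h in total before the viability read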
# [14] = Primary qHTS to identify inhibitors of SARS-CoV-2 cell entry (AID 1645846; calls by dose curve; note: nearly all actives have a fitted effect of over 45% in size); conditions: activity change, negative = inhibition: at 57.1 µM (top of the series) unless noted
# Summary of the method: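 HEK293-ACE2 (Expi293F, stable hACE2), 1500 cells/well, o/n 37C; cpd 23 nL pin, 1 h; MLV-PP w/ SARS-CoV-2-S (Wuhan-Hu-1, Δ19 C-term); 48 h 37C; Bright-Glo luminescence; normalized vs S-PP and bald PP.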
# [15] = Confirmatory qHTS to identify inhibitors of SARS-CoV-2 cell entry (AID 1645844; calls by dose curve; note: potency is the fitted concentration of half-maximal effect; nearly all actives have a fitted effect of over 45% in size)
# Summary of the method: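 Luminescence from a luciferase reporter, read 48 hr after pseudotyped-particle addition, gives entry signal, normalised to spike-bearing PP wells and bald PP lacking fusion protein wells. Cells are Expi293F stably expressing human ACE2, compound-pretreated 1 hr.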
# [16] = VSVG counterscreen qHTS to identify inhibitors of SARS-CoV-2 cell entry (AID 1645847; calls by dose curve; note: nearly all actives have a fitted effect of over 65% in size; note: potency is the fitted concentration of half-maximal effect)
# Summary of the method: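 Expi293F/hACE2 cells, overnight plating; cpd 1 h, 37C/5% CO2; + VSV-G PP (MLV pseudotyping), 48 h; supernatant removed, Bright-Glo luciferase read. Norm: VSV-G PP and bald PP wells.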
# [17] = Primary qHTS for small molecule stabilizers of the endoplasmic reticulum resident proteome: Secreted ER Calcium Modulated Protein (SERCaMP) assay (AID 1508630)
# Summary of the method: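 GLuc-SERCaMP-expressing SH-SY5Y cells, pretreated 16 h with compound, are challenged with thapsigargin to empty ER calcium stores; after 4 h, coelenterazine is added directly to the medium and luminescence is imaged.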
# [18] = biological target: Cytochrome P450 3A4 (Homo sapiens) (UniProt P08684); test: Cytochrome P450 family 3 subfamily A member 4 (CYP3A4) small molecule antagonists: luciferase qHTS assay (AID 1645841; active = well fitted curve in the direction sought with a large enough effect in the repeat runs; an effect the other way counts as inactive or inconclusive; note: nearly all actives have a fitted effect of over 45% in size; note: potency is the fitted concentration of half-maximal effect)
# Cytochrome P450 3A4 (Homo sapiens), sequence (P08684 whole entry, looked up): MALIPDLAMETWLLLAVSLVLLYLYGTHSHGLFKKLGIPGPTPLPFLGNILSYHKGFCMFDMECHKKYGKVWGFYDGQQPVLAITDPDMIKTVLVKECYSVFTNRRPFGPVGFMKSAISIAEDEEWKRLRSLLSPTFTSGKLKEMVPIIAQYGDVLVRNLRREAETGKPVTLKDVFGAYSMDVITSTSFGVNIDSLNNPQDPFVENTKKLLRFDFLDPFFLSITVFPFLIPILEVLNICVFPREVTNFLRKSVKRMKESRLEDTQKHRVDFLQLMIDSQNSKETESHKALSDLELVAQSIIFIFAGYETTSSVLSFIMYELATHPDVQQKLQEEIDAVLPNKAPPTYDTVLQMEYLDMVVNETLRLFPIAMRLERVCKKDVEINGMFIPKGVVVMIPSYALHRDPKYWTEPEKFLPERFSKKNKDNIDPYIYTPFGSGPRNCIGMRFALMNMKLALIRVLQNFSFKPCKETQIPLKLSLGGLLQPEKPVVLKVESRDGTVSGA
# Summary of the method: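 Luminescent CYP3A4 activity readout: compounds plus enzyme-substrate mix 10 min at room temperature, reaction started with NADPH regenerating system for 1 h, stopped with detection reagent, read after 20 min. Ketoconazole served as control.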
smiles,measurement,setting,value
CN(C)C(=S)SSC(=S)N(C)C,Potency,[1],39.8 µM (active)
same,Potency,[2],3.47 µM (active)
same,Potency,[3],1.58 µM (active)
COc1cc(C[C@@H](C)N)c(OC)cc1Br,Potency,[1],inactive
same,outcome,[4],inactive
same,Potency,[5],25.9 µM (active)
same,Potency,[2],inactive
O=C(N[C@@H]1N=C(c2ccccc2F)c2cccc3c2N(CC3)C1=O)c1cc2ccccc2[nH]1,Potency,[1],inactive
same,Potency,[5],inactive
Clc1ccc(CO/N=C(\Cn2ccnc2)c2ccc(Cl)cc2Cl)c(Cl)c1,Potency,[1],inactive
same,outcome,[6],inactive
same,outcome,[7],inactive
same,outcome,[8],inactive
CCC1(c2ccccc2)CCC(=O)NC1=O (configuration not stated),Potency,[1],inactive
same,Potency,[5],inactive
same,Potency,[9],inactive
same,Potency,[10],inactive
CCc1ccc(C2CCNCC2)cc1,Potency,[1],inactive
same,outcome,[4],inactive
same,Potency,[5],0.347 µM (active)
same,Potency,[2],inactive
same,Potency,[9],inactive
same,Potency,[10],inactive
O=C1NCN(c2ccccc2)C12CCN(CCCOc1ccc(F)cc1)CC2,Potency,[11],8.91 µM (active)
same,Potency,[12],2.51 µM (active) and 3.16 µM (active)
same,max response,[13],-6.39% (inactive)
same,Potency,[5],0.347 µM (active)
same,Potency,[2],inactive
same,Potency,[9],6.68 µM (active)
same,Potency,[10],7.5 µM (active)
CN1CCC(N(Cc2ccccc2)c2ccccc2)CC1,Potency,[1],inactive
same,outcome,[4],inactive
same,Potency,[5],0.11 µM (active)
same,Potency,[2],inactive
CC(CC(C#N)(c1ccccc1)c1ccccc1)N(C)C (configuration not stated),Potency,[1],inactive
same,Potency,[5],5.61 µM (active)
same,Potency,[2],inactive
same,Potency,[9],17.2 µM (active)
CNC(=O)NC(O)C(Cl)(Cl)Cl (configuration not stated),Potency,[1],inactive
same,outcome,[4],inactive
same,Potency,[5],inactive
same,Potency,[2],inactive
O=C(N[C@H]1N=C(c2ccccc2F)c2cccc3c2N(CC3)C1=O)c1cc2ccccc2[nH]1,Potency,[1],inactive
same,outcome,[4],inactive
same,Potency,[5],inactive
same,Potency,[2],6.92 µM (active)
same,Potency,[3],inactive
same,"activity change, negative = inhibition",[14],-28.2%
Clc1ccc(CSC(Cn2ccnc2)c2ccc(Cl)cc2Cl)cc1 (configuration not stated),Potency,[1],inactive
same,Potency,[9],5.96 µM (active)
same,Potency,[10],5.96 µM (active)
same,outcome,[7],inactive
same,outcome,[8],inactive
COc1ccc(CN2CCNCC2)c(OC)c1OC,Potency,[1],inactive
same,outcome,[4],inactive
same,Potency,[3],inactive
same,Potency,[14],inactive
same,Potency,[9],inactive
CCC(=O)C(CCN(C)C)(c1ccccc1)c1ccccc1,Potency,[1],inactive
same,Potency,[5],5.49 µM (active)
same,Potency,[15],12.1 µM (active)
same,Potency,[3],inactive
same,"activity change, negative = inhibition",[14],-43.2%
same,Potency,[16],3.41 µM (active)
CC[C@H]1C[C@@H]2C[C@H]3c4[nH]c5ccc(OC)cc5c4CCN(C2)[C@@H]13,Potency,[1],inactive
same,outcome,[4],inactive
same,Potency,[5],0.278 µM (active)
same,Potency,[2],inactive
CN1CCc2cc(Cl)c(O)cc2[C@H]2c3ccccc3CC[C@@H]21,Potency,[1],inactive
same,outcome,[4],inactive
same,Potency,[5],0.001 µM (active)
same,Potency,[2],inactive
O=C1CN2CCOC2(c2ccccc2Cl)c2cc(Cl)ccc2N1 (configuration not stated),Potency,[1],inactive
same,outcome,[17],inactive
same,Potency,[2],inactive
same,Potency,[3],inactive
same,"activity change, negative = inhibition",[14],-6.92%
same,Potency,[9],inactive
same,Potency,[10],inactive
C[N+]1(CCC(C(N)=O)(c2ccccc2)c2ccccc2)CCCCC1,Potency,[1],inactive
same,outcome,[4],inactive
same,Potency,[5],15.5 µM (active)
same,Potency,[2],inactive
same,Potency,[9],inactive
same,Potency,[10],inactive
Clc1ccc(C(OCCN2CCCCC2)c2ccccc2)cc1 (configuration not stated),Potency,[1],inactive
same,Potency,[5],0.049 µM (active)
same,Potency,[2],inactive
same,Potency,[3],inactive
same,Potency,[16],inactive
same,Potency,[9],26.6 µM (active)
same,Potency,[10],26.6 µM (active)
Nc1ccccc1C(=O)OCC(O)CO (configuration not stated),Potency,[1],inactive
same,Potency,[5],inactive
same,Potency,[2],inactive
same,Potency,[3],inactive
same,"activity change, negative = inhibition",[14],-1.98%
same,Potency,[9],inactive
same,Potency,[10],inactive
Cc1cccc(Cc2cnc[nH]2)c1C,Potency,[1],inactive
same,outcome,[4],inactive
same,Potency,[5],0.871 µM (active)
same,Potency,[2],0.123 µM (active)
same,Potency,[3],inactive
same,"activity change, negative = inhibition",[14],-1.14%
Oc1ccc2[nH]cc(CCCCN3CC=C(c4ccccc4)CC3)c2c1,Potency,[11],inactive
same,Potency,[12],12.6 µM (active)
same,Potency,[5],0.195 µM (active)
same,Potency,[9],7.5 µM (active)
same,Potency,[10],7.5 µM (active)
COP(=S)(OC)Oc1ccc(Sc2ccc(OP(=S)(OC)OC)cc2)cc1,Potency,[1],inactive
same,outcome,[4],inactive
same,Potency,[5],inactive
same,Potency,[18],7.76 µM (active)
same,Potency,[2],15.5 µM (active)
NC(=O)OCCCc1ccccc1,Potency,[11],inactive
same,Potency,[12],inactive
same,max response,[13],1.15% (inactive)
same,outcome,[4],inactive
same,Potency,[5],inactive
same,Potency,[18],inactive
same,Potency,[2],inactive
same,Potency,[3],inactive
same,Potency,[14],inactive
same,Potency,[9],inactive
same,Potency,[10],inactive
CCN(CC)Cc1nccn1-c1ccc([N+](=O)[O-])cc1C(=O)c1ccccc1Cl,Potency,[1],inactive
same,outcome,[4],inactive
same,Potency,[5],1.95 µM (active)
C[C@]12CC[C@H](O)CC1=CC[C@@H]1[C@@H]2CC[C@]2(C)C(=O)CC[C@@H]12,outcome,[17],inactive
same,outcome,[4],inactive
same,Potency,[2],inactive
same,Potency,[3],inactive
same,Potency,[14],inactive
same,Potency,[10],inactive
C[C@]12CC[C@H]3[C@@H](CC=C4C[C@@H](O)CC[C@@]43C)[C@@H]1CC[C@@H]2O,outcome,[17],inactive
same,outcome,[4],inactive
same,Potency,[5],inactive
same,Potency,[2],inactive
same,Potency,[9],inactive
same,Potency,[10],inactive
C[C@H](N)[C@H](O)c1ccc(O)c(O)c1,outcome,[17],inactive
same,outcome,[4],inactive
same,Potency,[2],inactive
same,Potency,[3],inactive
same,"activity change, negative = inhibition",[14],-20.4%
same,Potency,[9],inactive
same,Potency,[10],inactive
same,outcome,[7],inactive
CN(C)CCc1c[nH]c2ccc(O)cc12,outcome,[4],inactive
same,Potency,[5],31 µM (active)
same,Potency,[2],inactive
same,Potency,[9],inactive
same,Potency,[10],inactive
C#C[C@]1(O)C=C[C@H]2[C@@H]3CCC4=CC(=O)CC[C@@H]4[C@H]3CC[C@@]21CC,outcome,[17],inactive
same,outcome,[4],inactive
same,Potency,[2],2.75 µM (active)
same,Potency,[3],inactive
same,"activity change, negative = inhibition",[14],-10.9%
Cc1nc2ccccc2c(=O)n1-c1ccccc1Cl,outcome,[17],inactive
same,outcome,[4],inactive
same,Potency,[2],27.7 µM (active)
